From PubChem BioAssay (EPA / NIEHS)
Where “and” joins values, the source holds several entries; their conditions need not be identical. Equal entries are not always repeated. Some compounds were tested as several samples or in several runs, with calls that do not always agree. Calls of active or inactive are those of the source. How the source made its calls: active means hit-call score of the fitted dose curve at least 0.9, where 1 is the maximum; inactive means score below 0.9.

Read-out: Cytochrome P450 2C19 (Homo sapiens) (UniProt P33261)
Assay: LTEA_HepaRG_CYP2C19: Life Technologies and Expression Analysis (LTEA) Assay for CYP2C19 using HepaRG (AID 2283482)
Details: mRNA level, 48 h; actives raise or lower the signal
Summary of the method: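 HepaRG, 48 h chemical exposure, 8-pt half-log series from 100 uM in 0.5% DMSO, duplicates. Readout: CYP2C19 mRNA by TaqMan qRT-PCR, housekeeping-normalized. Bidirectional fit vs DMSO baseline; phenobarbital 1mM as induction control.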

Sequence of Cytochrome P450 2C19 (Homo sapiens) (P33261 whole entry, looked up): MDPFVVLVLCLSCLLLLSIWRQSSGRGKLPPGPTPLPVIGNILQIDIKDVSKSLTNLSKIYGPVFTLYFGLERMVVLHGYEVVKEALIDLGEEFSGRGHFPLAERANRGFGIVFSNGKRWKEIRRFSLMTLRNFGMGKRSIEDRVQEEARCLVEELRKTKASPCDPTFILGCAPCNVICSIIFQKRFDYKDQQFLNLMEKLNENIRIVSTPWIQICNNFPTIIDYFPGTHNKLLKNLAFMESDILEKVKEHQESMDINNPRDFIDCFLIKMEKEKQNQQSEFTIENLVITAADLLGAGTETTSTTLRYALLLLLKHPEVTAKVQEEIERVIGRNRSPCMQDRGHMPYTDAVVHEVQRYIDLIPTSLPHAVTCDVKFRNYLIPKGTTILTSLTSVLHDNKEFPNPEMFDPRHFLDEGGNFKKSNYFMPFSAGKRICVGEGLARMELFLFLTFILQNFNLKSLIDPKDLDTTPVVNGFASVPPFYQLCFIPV

SMILES	AC50	outcome
O=C(O)C(F)(F)C(F)(F)C(F)(F)C(F)(F)C(F)(F)C(F)(F)C(F)(F)F	9.92 µM (active) and 5.55 µM (active)	–
CC(C)N(C(=O)COc1nnc(C(F)(F)F)s1)c1ccc(F)cc1	–	inactive
OCCOc1ccccc1	–	inactive
O=C(Nc1ccccc1)Nc1cnns1	89.1 µM (active)	–
CNC(=O)CSP(=S)(OC)OC	–	inactive
ClC1C(Cl)C(Cl)C(Cl)C(Cl)C1Cl (configuration not stated)	1.1 µM (active) and 1.12 µM (active)	–
CCCN(CCC)c1c([N+](=O)[O-])cc(C(F)(F)F)cc1[N+](=O)[O-]	–	inactive
O=S(=O)(O)C(F)(F)C(F)(F)C(F)(F)C(F)(F)C(F)(F)C(F)(F)C(F)(F)C(F)(F)F	89.3 µM (active) and 12.1 µM (active) and 11 µM (active)	inactive
CN1CSC(=S)N(C)C1	–	inactive
CC1(c2ccc(Oc3ccccc3)cc2)OC(=O)N(Nc2ccccc2)C1=O (configuration not stated)	26.3 µM (active)	–
O=C1c2ccccc2C(=O)N1SC(Cl)(Cl)Cl	–	inactive
CCOC1Oc2ccc(OS(C)(=O)=O)cc2C1(C)C (configuration not stated)	11.7 µM (active)	–
CC(C)(C)C(O)C(Oc1ccc(Cl)cc1)n1cncn1 (configuration not stated)	2.61 µM (active) and 3.24 µM (active) and 1.89 µM (active)	–
COc1nn(CSP(=S)(OC)OC)c(=O)s1	10.6 µM (active)	–
O=C(NC(=O)c1c(F)cccc1F)Nc1ccc(OC(F)(F)C(F)OC(F)(F)F)c(Cl)c1 (configuration not stated)	–	inactive
O=C(O)CCCOc1ccc(Cl)cc1Cl	14 µM (active)	–
O=[N+]([O-])/N=C1\NCCN1Cc1ccc(Cl)nc1	34 µM (active)	–
Clc1ccccc1-c1nnc(-c2ccccc2Cl)nn1	15.3 µM (active)	–
Oc1cc(Cl)ccc1Oc1ccc(Cl)cc1Cl	83.2 µM (active)	inactive
CCC(C)Nc1c([N+](=O)[O-])cc(C(C)(C)C)cc1[N+](=O)[O-] (configuration not stated)	12.9 µM (active)	–
Oc1ccc(Cl)cc1Cc1ccccc1	83.7 µM (active) and 50.5 µM (active)	inactive
CNC(=O)/C=C(\C)OP(=O)(OC)OC	–	inactive

Read-out: CYP2C8 (gene 1558)
Assay: LTEA_HepaRG_CYP2C8: Life Technologies and Expression Analysis (LTEA) Assay for CYP2C8 using HepaRG (AID 2283483)
Details: mRNA level, 48 h; actives raise or lower the signal
Summary of the method: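 Differentiated HepaRG cells in serum-free induction medium exposed 48 h in duplicate to 8 half-log concentrations from 100 uM in 0.5% DMSO. CYP2C8 mRNA by qRT-PCR normalized to ACTB, GAPDH, POLR2A; bidirectional fit versus DMSO.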

SMILES	AC50	outcome
O=C(O)C(F)(F)C(F)(F)C(F)(F)C(F)(F)C(F)(F)C(F)(F)C(F)(F)F	12.8 µM (active)	inactive
CC(C)N(C(=O)COc1nnc(C(F)(F)F)s1)c1ccc(F)cc1	–	inactive
OCCOc1ccccc1	–	inactive
O=C(Nc1ccccc1)Nc1cnns1	88.7 µM (active)	–
CNC(=O)CSP(=S)(OC)OC	–	inactive
ClC1C(Cl)C(Cl)C(Cl)C(Cl)C1Cl (configuration not stated)	0.418 µM (active)	inactive
CCCN(CCC)c1c([N+](=O)[O-])cc(C(F)(F)F)cc1[N+](=O)[O-]	–	inactive
O=S(=O)(O)C(F)(F)C(F)(F)C(F)(F)C(F)(F)C(F)(F)C(F)(F)C(F)(F)C(F)(F)F	88.2 µM (active) and 12.1 µM (active) and 87.9 µM (active)	–
CN1CSC(=S)N(C)C1	–	inactive
CC1(c2ccc(Oc3ccccc3)cc2)OC(=O)N(Nc2ccccc2)C1=O (configuration not stated)	15.9 µM (active)	–
O=C1c2ccccc2C(=O)N1SC(Cl)(Cl)Cl	–	inactive
CCOC1Oc2ccc(OS(C)(=O)=O)cc2C1(C)C (configuration not stated)	86.4 µM (active)	–
CC(C)(C)C(O)C(Oc1ccc(Cl)cc1)n1cncn1 (configuration not stated)	3.91 µM (active) and 4.21 µM (active)	inactive
COc1nn(CSP(=S)(OC)OC)c(=O)s1	–	inactive
O=C(NC(=O)c1c(F)cccc1F)Nc1ccc(OC(F)(F)C(F)OC(F)(F)F)c(Cl)c1 (configuration not stated)	–	inactive
O=C(O)CCCOc1ccc(Cl)cc1Cl	14.6 µM (active)	–
O=[N+]([O-])/N=C1\NCCN1Cc1ccc(Cl)nc1	74.1 µM (active)	–
Clc1ccccc1-c1nnc(-c2ccccc2Cl)nn1	–	inactive
Oc1cc(Cl)ccc1Oc1ccc(Cl)cc1Cl	86.4 µM (active)	inactive
CCC(C)Nc1c([N+](=O)[O-])cc(C(C)(C)C)cc1[N+](=O)[O-] (configuration not stated)	12.6 µM (active)	–
Oc1ccc(Cl)cc1Cc1ccccc1	–	inactive
CNC(=O)/C=C(\C)OP(=O)(OC)OC	–	inactive

Read-out: CYP2C9 (gene 1559)
Assay: LTEA_HepaRG_CYP2C9: Life Technologies and Expression Analysis (LTEA) Assay for CYP2C9 using HepaRG (AID 2283484)
Details: mRNA level, 48 h; actives raise or lower the signal
Summary of the method: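 Differentiated human HepaRG cells in serum-free induction medium were exposed 48 h to chemicals in 8-point half-log series from 100 uM (0.5% DMSO), in duplicate. CYP2C9 mRNA was measured by qRT-PCR, normalized to ACTB/GAPDH/POLR2A, with bidirectional fitting versus DMSO.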

SMILES	outcome	AC50
O=C(O)C(F)(F)C(F)(F)C(F)(F)C(F)(F)C(F)(F)C(F)(F)C(F)(F)F	inactive	–
CC(C)N(C(=O)COc1nnc(C(F)(F)F)s1)c1ccc(F)cc1	inactive	–
OCCOc1ccccc1	inactive	–
O=C(Nc1ccccc1)Nc1cnns1	–	84 µM (active)
CNC(=O)CSP(=S)(OC)OC	inactive	–
ClC1C(Cl)C(Cl)C(Cl)C(Cl)C1Cl (configuration not stated)	inactive	1.93 µM (active)
CCCN(CCC)c1c([N+](=O)[O-])cc(C(F)(F)F)cc1[N+](=O)[O-]	inactive	–
O=S(=O)(O)C(F)(F)C(F)(F)C(F)(F)C(F)(F)C(F)(F)C(F)(F)C(F)(F)C(F)(F)F	inactive	80.2 µM (active) and 88.7 µM (active)
CN1CSC(=S)N(C)C1	inactive	–
CC1(c2ccc(Oc3ccccc3)cc2)OC(=O)N(Nc2ccccc2)C1=O (configuration not stated)	–	17.4 µM (active)
O=C1c2ccccc2C(=O)N1SC(Cl)(Cl)Cl	inactive	–
CCOC1Oc2ccc(OS(C)(=O)=O)cc2C1(C)C (configuration not stated)	–	82 µM (active)
CC(C)(C)C(O)C(Oc1ccc(Cl)cc1)n1cncn1 (configuration not stated)	inactive	–
COc1nn(CSP(=S)(OC)OC)c(=O)s1	inactive	–
O=C(NC(=O)c1c(F)cccc1F)Nc1ccc(OC(F)(F)C(F)OC(F)(F)F)c(Cl)c1 (configuration not stated)	inactive	–
O=C(O)CCCOc1ccc(Cl)cc1Cl	inactive	–
O=[N+]([O-])/N=C1\NCCN1Cc1ccc(Cl)nc1	–	38.1 µM (active)
Clc1ccccc1-c1nnc(-c2ccccc2Cl)nn1	inactive	–
Oc1cc(Cl)ccc1Oc1ccc(Cl)cc1Cl	inactive	93.4 µM (active)
CCC(C)Nc1c([N+](=O)[O-])cc(C(C)(C)C)cc1[N+](=O)[O-] (configuration not stated)	inactive	–
Oc1ccc(Cl)cc1Cc1ccccc1	inactive	79.2 µM (active)
CNC(=O)/C=C(\C)OP(=O)(OC)OC	inactive	–
